Test [1] is described as follows: qHTS assay to identify small molecule antagonists of the glucocorticoid receptor (GR) signaling pathway - cell viability counter screen (AID 720693; note: nearly all actives have a fitted effect of over 55% in size; note: potency is the fitted concentration of half-maximal effect). (In general: qHTS replaces the single test concentration by a dilution series.)
Test [2] in a line: qHTS assay for identifying genotoxic compounds that show differential cytotoxicity against isogenic chicken DT40 cell lines with known DNA damage response pathways - wild type cell line (AID 743012). Note: nearly all actives have a fitted effect of over 60% in size. Note: potency is the fitted concentration of half-maximal effect. An outline of the steps:
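CellTiter-Glo luminescence readout of viability in wild type DT40 cells after 40 h compound exposure at 37 C/5% CO2; 300 cells/well; reagent incubated 30 min at room temperature before reading.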

Test [3] can be described thus: qHTS assay for identifying genotoxic compounds that show differential cytotoxicity against isogenic chicken DT40 cell lines with known DNA damage response pathways - Rev3 mutant cell line (AID 743014). Note: potency is the fitted concentration of half-maximal effect; nearly all actives have a fitted effect of over 55% in size.
Test [4] is described as follows: qHTS assay for identifying genotoxic compounds that show differential cytotoxicity against isogenic chicken DT40 cell lines with known DNA damage response pathways - Rad54/Ku70 mutant cell line (AID 743015). Note: nearly all actives have a fitted effect of over 60% in size. Note: potency is the fitted concentration of half-maximal effect.
A short description of test [5]: qHTS assay to identify small molecule antagonists of the thyroid receptor (TR) signaling pathway - cell viability counter screen (AID 743064). Note: nearly all actives have a fitted effect of over 50% in size. Note: potency is the fitted concentration of half-maximal effect. An outline of the steps: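 Viability of T3-stimulated (1 nM final) GH3.TRE-Luc cells is measured by CellTiter-Fluor fluorescence after 23.5 h compound exposure at 37 °C plus 30 min reagent incubation.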
The nature of test [6]: qHTS assay to identify small molecule antagonists of the thyroid receptor (TR) signaling pathway (AID 743065). Note: nearly all actives have a fitted effect of over 55% in size. Note: potency is the fitted concentration of half-maximal effect. In outline: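 GH3.TRE-Luc rat pituitary cells (two TREs driving luciferase) were dosed with compound, then stimulated with 1 nM T3 (final) for 23.5 h at 37 C. ONE-Glo luminescence was the read-out, with CellTiter-Fluor fluorescence as the cytotoxicity counter-screen.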

Test [7] in a line: qHTS assay to identify small molecule antagonists of the estrogen receptor alpha (ER-alpha) signaling pathway - cell viability counter screen (AID 743074; calls by dose curve;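 note: HEK293 cells carrying ER-alpha-UAS-bla reporter stimulated with 17beta-estradiol; nearly all actives have a fitted effect of over 45% in size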; note: potency is the fitted concentration of half-maximal effect).
A further test has as its target Aromatase (Homo sapiens) (UniProt P11511). Nature of the test: qHTS assay to identify aromatase inhibitors (AID 743083). Note: nearly all actives have a fitted effect of over 55% in size. Note: potency is the fitted concentration of half-maximal effect.
The nature of test [8]: qHTS assay to identify small molecule antagonists of the androgen receptor (AR) signaling pathway - cell viability counter screen (AID 743033; note: % is set by controls: 0 for no effect and ±100 for the full control effect; nearly all actives have a fitted effect of over 45% in size).
Test [9] can be described thus: qHTS assay to identify small molecule antagonists of the androgen receptor (AR) signaling pathway using the MDA cell line - cell viability counter screen (AID 743041; note: nearly all actives have a fitted effect of over 45% in size; note: potency is the fitted concentration of half-maximal effect). An outline of the steps: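 Cytotoxicity counter screen: MDA-kb2 AR-luc cells, compound + R1881, 16 h, 37C, 0% CO2; CellTiter-Fluor added at 15.5 h, fluorescence read after 30 min.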
The target of test [10] is Estrogen receptor (Homo sapiens) (UniProt P03372). Nature of the test: qHTS assay to identify small molecule agonists of the estrogen receptor alpha (ER-alpha) signaling pathway (AID 743075; calls by dose curve;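 note: HEK293 GripTite cells with ER-alpha and UAS-driven beta-lactamase reporter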; note: potency is the fitted concentration of half-maximal effect; for activation: % is set by controls: 0 for no effect and ±100 for the full control effect). To be noted: HEK293 ER-alpha-UAS-bla, beta-lactamase FRET ratio, 18 h; activation: at 70.1 µM (top of the series).
The nature of test [11]: qHTS assay to identify small molecule antagonists of the estrogen receptor alpha (ER-alpha) signaling pathway using the BG1 cell line - cell viability counter screen (AID 743081).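 Note: compound given together with 17beta-estradiol as the ER stimulus; nearly all actives have a fitted effect of over 45% in size.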 Note: potency is the fitted concentration of half-maximal effect.
Test [12] concerns thyroid hormone receptor (rat, GH3 cells). Nature of the test: qHTS assay to identify small molecule agonists of the thyroid receptor (TR) signaling pathway (AID 743066; calls by dose curve; note: % is set by controls: 0 for no effect and ±100 for the full control effect).
Test [13] has as its target Estrogen receptor (Homo sapiens) (UniProt P03372). Nature of the test: qHTS assay to identify small molecule antagonists of the estrogen receptor alpha (ER-alpha) signaling pathway (AID 743069; active = well fitted curve in the direction sought with a large enough effect in the signal ratio in the repeat runs, not every such curve was filed as active; inconclusive = weak or mixed curves, or effect the other way; inactive = no such curve, though single readings can be large or run the other way; the % refers to the signal ratio; note: % is set by controls: 0 for no effect and ±100 for the full control effect). In outline:
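Beta-lactamase FRET fluorescence is read after 2 hr at room temperature with LiveBLAzer B/G substrate. Before that, ER-alpha-bla HEK293 cells sit 4 hr after plating, then receive compound plus 17beta-estradiol and incubate 18 hr at 37C.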

Test [14] shares this target. Nature of the test: qHTS assay to identify small molecule agonists of the estrogen receptor alpha (ER-alpha) signaling pathway using the BG1 cell line (AID 743079). For all read-outs here: nearly all actives have a fitted effect of over 20% in size. Note: potency is the fitted concentration of half-maximal effect. The conditions noted are these: BG1Luc4E2 cells, ERE-luciferase agonist, 22 h; for activation: at 70.3 µM (top of the series).
Test [15] is described as follows: qHTS assay to identify small molecule antagonists of the estrogen receptor alpha (ER-alpha) signaling pathway using the BG1 cell line (AID 743080; calls by dose curve;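 note: BG1 cells stimulated with 17beta-estradiol alongside compound; % is set by controls: 0 for no effect and ±100 for the full control effect; nearly all actives have a fitted effect of over 25% in size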). An outline of the steps:
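Seeding, 24 h rest, compound transfer from DMSO, 17beta-estradiol addition, 21.5 h incubation, CellTiter-Fluor (30 min, 37 C), then ONE-Glo (30 min, room temperature): this sequence was run on BG1-Luc-4E2 reporter cells.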

For test [16], the target named is Androgen receptor (Homo sapiens) (UniProt P10275). Nature of the test: qHTS assay to identify small molecule antagonists of the androgen receptor (AR) signaling pathway (AID 743035; active = well fitted inhibition curve with a large enough effect in the signal ratio in the repeat runs, not every such curve was filed as active; inconclusive = weak or mixed curves, or effect the other way; inactive = no such curve, though single readings can be large or run the other way; the % refers to the signal ratio; note: % is set by controls: 0 for no effect and ±100 for the full control effect). An outline of the steps: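 AR-bla HEK293 reporter cells; 4 h settle at 37C/5% CO2; compound + R1881 agonist, 16 h at 37C; LiveBLAzer B/G FRET substrate 2 h RT; fluorescence intensity read. qHTS format.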

Test [17] shares this target. Nature of the test: qHTS assay to identify small molecule agonists of the androgen receptor (AR) signaling pathway using the MDA cell line (AID 743040; note: % is set by controls: 0 for no effect and ±100 for the full control effect; nearly all actives have a fitted effect of over 20% in size). An outline of the steps: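 Luciferase read-out, ONE-Glo, 30 min RT. Cells: MDA-kb2 AR-luc, MMTV promoter with AR and GR response elements. Compound exposure 16 h, 37C, 0% CO2, after 5 h pre-incubation. qHTS agonist mode.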

For test [18] the target is unchanged. Nature of the test: qHTS assay to identify small molecule antagonists of the androgen receptor (AR) signaling pathway using the MDA cell line (AID 743042; note: nearly all actives have a fitted effect of over 55% in size; note: potency is the fitted concentration of half-maximal effect). An outline of the steps:
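MDA-kb2 breast carcinoma cells carrying MMTV-luciferase (AR/GR responsive) were co-treated with compounds and the agonist R1881 for 16 h at 37C. Inhibition read as ONE-Glo luminescence; CellTiter-Fluor fluorescence measured in parallel for cytotoxicity.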

Structures are written as SMILES. Values joined by “and” are separate entries in the source; they are usually repeats but may differ in a detail not shown here. Identical values can stand only once. Some compounds were tested as several samples or in several runs, with calls that do not always agree. Active and inactive are the calls of the source. Unless noted, calls come from the whole dose curve; as a rule, active = well fitted curve in the direction sought with a large enough effect in the repeat runs; inconclusive = weak or mixed curves; inactive = no such curve, though single readings can be large; an effect the other way counts as inactive or inconclusive.

Chain of Estrogen receptor (Homo sapiens) (P03372 whole entry, looked up): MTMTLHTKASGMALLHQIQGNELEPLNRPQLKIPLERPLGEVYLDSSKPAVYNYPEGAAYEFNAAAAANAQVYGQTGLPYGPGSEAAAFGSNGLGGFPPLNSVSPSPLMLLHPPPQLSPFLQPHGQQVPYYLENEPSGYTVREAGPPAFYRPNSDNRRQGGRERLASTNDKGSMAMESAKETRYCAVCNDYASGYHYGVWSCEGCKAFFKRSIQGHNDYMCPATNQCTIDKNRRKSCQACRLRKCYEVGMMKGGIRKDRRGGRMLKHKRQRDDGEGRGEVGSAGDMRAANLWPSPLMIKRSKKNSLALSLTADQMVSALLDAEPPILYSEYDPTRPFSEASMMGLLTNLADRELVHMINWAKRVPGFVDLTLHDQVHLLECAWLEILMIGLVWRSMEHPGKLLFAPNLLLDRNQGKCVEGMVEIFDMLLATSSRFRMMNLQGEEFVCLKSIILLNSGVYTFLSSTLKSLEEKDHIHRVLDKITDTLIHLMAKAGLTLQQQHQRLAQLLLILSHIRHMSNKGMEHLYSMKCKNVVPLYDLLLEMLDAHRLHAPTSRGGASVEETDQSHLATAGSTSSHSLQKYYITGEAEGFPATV
Chain of Androgen receptor (Homo sapiens) (P10275 whole entry, looked up): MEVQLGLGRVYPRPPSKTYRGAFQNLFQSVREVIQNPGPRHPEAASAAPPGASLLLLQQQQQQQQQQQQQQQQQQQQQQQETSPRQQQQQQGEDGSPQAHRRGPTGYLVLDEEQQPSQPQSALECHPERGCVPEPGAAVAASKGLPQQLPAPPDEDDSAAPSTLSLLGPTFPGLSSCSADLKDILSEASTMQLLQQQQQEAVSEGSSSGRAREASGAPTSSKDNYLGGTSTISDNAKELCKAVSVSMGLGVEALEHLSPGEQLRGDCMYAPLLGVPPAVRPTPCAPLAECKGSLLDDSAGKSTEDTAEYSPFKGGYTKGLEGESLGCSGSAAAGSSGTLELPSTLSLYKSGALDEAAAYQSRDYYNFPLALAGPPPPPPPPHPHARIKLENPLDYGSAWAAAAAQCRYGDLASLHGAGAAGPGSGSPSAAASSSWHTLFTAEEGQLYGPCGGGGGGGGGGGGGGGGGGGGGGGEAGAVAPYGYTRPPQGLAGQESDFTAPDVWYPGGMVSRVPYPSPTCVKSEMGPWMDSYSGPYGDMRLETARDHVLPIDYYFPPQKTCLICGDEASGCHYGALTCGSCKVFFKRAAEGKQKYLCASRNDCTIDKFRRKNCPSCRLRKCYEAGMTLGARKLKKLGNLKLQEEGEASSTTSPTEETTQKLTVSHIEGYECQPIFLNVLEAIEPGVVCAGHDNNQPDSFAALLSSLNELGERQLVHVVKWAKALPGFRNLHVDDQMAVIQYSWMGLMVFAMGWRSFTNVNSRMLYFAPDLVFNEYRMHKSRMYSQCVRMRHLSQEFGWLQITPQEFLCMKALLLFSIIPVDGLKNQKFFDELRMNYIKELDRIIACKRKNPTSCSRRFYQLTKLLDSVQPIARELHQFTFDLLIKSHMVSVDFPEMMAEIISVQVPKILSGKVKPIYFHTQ
Chain of Aromatase (Homo sapiens) (P11511 whole entry, looked up): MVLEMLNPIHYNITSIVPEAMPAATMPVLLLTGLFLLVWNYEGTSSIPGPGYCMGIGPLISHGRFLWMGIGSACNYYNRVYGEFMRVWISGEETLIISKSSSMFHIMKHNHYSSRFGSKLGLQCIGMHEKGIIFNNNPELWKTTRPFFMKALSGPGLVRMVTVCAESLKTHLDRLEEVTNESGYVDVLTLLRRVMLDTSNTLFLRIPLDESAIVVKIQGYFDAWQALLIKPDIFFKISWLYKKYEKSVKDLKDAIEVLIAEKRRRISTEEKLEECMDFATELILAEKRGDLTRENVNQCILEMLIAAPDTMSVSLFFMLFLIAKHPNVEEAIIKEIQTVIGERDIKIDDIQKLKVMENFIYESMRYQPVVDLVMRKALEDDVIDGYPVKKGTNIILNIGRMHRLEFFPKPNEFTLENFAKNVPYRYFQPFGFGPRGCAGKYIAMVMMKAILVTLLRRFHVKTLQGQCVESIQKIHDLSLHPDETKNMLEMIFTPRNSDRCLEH

On to `COc1ccc(CN2CCN(C(c3ccc(F)cc3)c3ccc(F)cc3)CC2)c(OC)c1OC`, for which the Potency entry (in test [1]; with Aromatase (Homo sapiens)) was “inactive” throughout. For the same compound, the Potency in test [2] was 3.76 µM (active); in [3] it was 5.96 µM (active); in [4], 6.68 µM (active); in [5], 11.9 µM (active); in [6], 13.3 µM (active); in test [7], 26.8 µM (active).
For the compound `CCOC(=O)/C=C(C)/C=C/C=C(C)/C=C/c1c(C)cc(OC)c(C)c1C`, the Potency entry (in test [1]; in [8]; in test [9]; in [10]; in [11]; with Aromatase (Homo sapiens)) was “inactive” throughout. Further, the Potency in test [2] was 9.44 µM (active); in test [3], 2.37 µM (active).
As for `CCC(C)(C)C1CCCCC1OC(C)=O` (configuration not stated), the Potency result in test [1], in test [2], in test [4], in [8], in test [9] and in [5] was “inactive” each time. Also, the Potency entry in test [6], in [12], in [13], in [7], in test [10] and in test [11] was “inactive” each time. Also, in the test with Aromatase (Homo sapiens), the Potency result is “inactive”. Also, the activation in test [14] is 7.91% (inactive).
On to `CC(C)n1nc(-c2cc3cc(O)ccc3[nH]2)c2c(N)ncnc21`, for which the Potency in test [1] was 9.52 µM (active); in [2] it was 0.841 µM (active); in [3], 2.37 µM (active); in [4], 0.944 µM (active); in test [5], 0.106 µM (active); in test [6], 0.0944 µM (active). The Potency in the test with Aromatase (Homo sapiens) was 335 nM (active). For the same compound, the Potency entry in test [10] is “inactive”.
As for `O=C1Cc2cc(CCN3CCN(c4nsc5ccccc45)CC3)c(Cl)cc2N1`, the Potency result in test [1], in test [8], in [9], in [7], in [10] and in test [15] was “inactive” throughout. Further, the Potency entry (in test [11]; in the test with Aromatase (Homo sapiens)) was “inactive” throughout. Also, the Potency is 21.1 µM (active) and 10.6 µM (active) in [2]; 18.8 µM (active) and 9.44 µM (active) in test [4]; “inactive and 16.8 µM (active)” in test [5]. In [14], the activation is 1.77% (inactive) and -23.7% (inactive).
As for `Nc1ccc2cc(S(=O)(=O)O)cc(O)c2c1N=Nc1ccccc1C(F)(F)F`, the Potency entry in test [1], in test [2], in test [4], in test [8], in test [12] and in test [7] was “inactive” each time. The Potency entry with Aromatase (Homo sapiens) was “inactive”.
As for `CN(C)c1ccc(SC#N)cc1`, the Potency result in test [1], in [8], in [9], in test [12], in [7] and in test [10] was “inactive” in each case. Besides, the Potency entry (in test [11]; in the test with Aromatase (Homo sapiens)) was “inactive” each time. Besides, the Potency was 27.3 µM (active) in test [2], 30.6 µM (active) in [3] and 61.1 µM (active) in test [14].
As for `Cc1cc(O)c2ccccc2c1O`, the Potency result in test [1], in [8], in test [16], in test [17], in test [9] and in test [18] was “inactive” in each case. The Potency result (in test [13]; in test [7]; in [11]; with Aromatase (Homo sapiens)) was “inactive” in each case. The Potency in [2] was 29.8 µM (active); in test [4], 29.8 µM (active); in test [6], 33.5 µM (active). Moreover, the activation in test [14] is -13.8% (inactive).
For the compound `[Cl][Bi]([Cl])([c]1ccccc1)([c]1ccccc1)[c]1ccccc1`, the Potency in test [1] is 48.7 µM (active); in test [2] it was 1.36 µM (active); in test [3], 2.16 µM (active); in [9], 27.1 µM (active); in test [18], 13.6 µM (active); in test [5] it was 1.71 µM (active). Also, the Potency in test [6] was 0.682 µM (active); in test [7], 48.7 µM (active); in [10], 6.13 µM [inconclusive] (active); in test [11] it was 60.8 µM (active); in the test with Aromatase (Homo sapiens) it was 6820 nM (active). Besides, the Potency entry in test [17] was “inactive”.
Turning to `Nc1c2ccccc2nc2ccccc12`, the Potency is 16.9 µM (active) and 15.3 µM (active) in test [1]; 2.11 µM (active) and 4.27 µM (active) in test [2]; 2.66 µM (active) and 2.14 µM (active) in [3]; 944 nM (active) and 677 nM (active) in test [4]; 11.9 µM (active) and 677 nM (active) in test [14]; 18.8 µM (active) and 6.03 µM (active) with Aromatase (Homo sapiens). For the same compound, the Potency entry in test [12] and in [7] was “inactive” each time.

Values taken from PubChem BioAssay (Tox21).
